Screens as filed in PubChem BioAssay.
The list is not random: actives were taken first. Their share in the collection is about 4.5%.
PrPC TRFRET: inhibitors of human cell surface prion protein PrPC, primary screen, cell-based, TR-FRET. Major prion protein (Homo sapiens), P04156. TR-FRET read-out. inhibition, % at 13.8 µM. hit rate 0.43% among 370,000. AID 720596, 2013; in the data active = inhibition above about 24%; note: 0% = median of the test wells and 100% = reference compound wells
PfHsp40 yeast: rescue of yeast from PfHsp40 toxicity, primary screen, S. cerevisiae, ATP luminescence | S. cerevisiae expressing PfHsp40, growth rescue | hit rate 0.68% among 340,000 | growth rescue, % at 12.5 µM; in the data active = growth rescue above about 28%, passing the limit was not always enough;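 note: yeast W303a lacking pdr1 and pdr3 grown in galactose medium; growth measured after three days at 30 °C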
PrP UTR inh: inhibition of PrP 5' UTR reporter expression; AID 488862, 2010; inhibition, % (test concentration not listed); hit rate 0.35% among 340,000; cell-based PrP 5' UTR mRNA reporter, plate reader; in the data active = inhibition above about 52%; note: 0 = median of the neutral control wells
BJeLR viability: MLPCN primary cell-based screen for lethality selective to Ras in HRASV12 cells; inhibition, % (concentration not given with the values); BJeLR (HRASV12) viability, CellTiter-Glo ATP luminescence, 48 h; hit rate 0.17% among 300,000; AID 1554, 2009; in the data active = inhibition above about 50%
GDH-TPI counter: GDH-TPI coupling enzyme inhibitors, primary screen, artefact control for M. tuberculosis FBA inhibitor project, biochemical, absorbance, full deck; GDH-TPI coupled enzyme counterscreen, NADH absorbance; inhibition, % at 4.8 µM; hit rate 1.2% among 360,000; AID 588335, 2011; in the data active = inhibition above about 30%;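 note: 0% = DMSO wells and 100% = wells lacking the enzyme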
Mtb FBA inh: Mtb FBA enzyme inhibitors, primary screen, biochemical, fluorescence, strain H37Rv; purified M. tuberculosis FBA, fluorescence read-out; inhibition, % at 1 µM; hit rate 2.3% among 360,000; in the data active = inhibition above about 27%;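 note: 0% = vehicle and 100% = reference inhibitor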
Target sequence (P9WQA3 whole entry, looked up): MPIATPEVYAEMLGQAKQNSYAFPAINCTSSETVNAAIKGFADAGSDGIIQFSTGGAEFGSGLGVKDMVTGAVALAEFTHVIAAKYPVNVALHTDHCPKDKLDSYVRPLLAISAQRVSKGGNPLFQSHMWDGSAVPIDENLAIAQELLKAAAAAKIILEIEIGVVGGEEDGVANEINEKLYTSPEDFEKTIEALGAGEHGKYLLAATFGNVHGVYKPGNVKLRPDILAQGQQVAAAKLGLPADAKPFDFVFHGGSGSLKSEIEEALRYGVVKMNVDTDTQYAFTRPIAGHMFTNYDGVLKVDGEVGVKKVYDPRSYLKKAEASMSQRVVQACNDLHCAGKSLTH
Starred values were filed as active, the others as inactive.

Results for Cc1cc(C(=O)N/N=C/c2ccc3c(c2)OCO3)c(C)o1 ?
PrPC TRFRET: 5.1; PfHsp40 yeast: -1.9; PrP UTR inh: -58.2; BJeLR viability: 8.0; GDH-TPI counter: 18.7; Mtb FBA inh: -0.3

Results for O=C1c2ccccc2C2(c3ccccc3)N1CCN2C(=O)C(Cl)(Cl)Cl (stereo unspecified) ?
PrPC TRFRET: -0.4; PfHsp40 yeast: 122.0*; PrP UTR inh: -31.5; BJeLR viability: -0.7; GDH-TPI counter: 5.0; Mtb FBA inh: -1.5

Results for Cc1ccn2c(C(=O)N/N=C\c3ccc4c(c3)OCO4)c(C)nc2c1 ?
PrPC TRFRET: 3.4; PfHsp40 yeast: -0.2; PrP UTR inh: -1.6; BJeLR viability: -10.6; GDH-TPI counter: 46.5*; Mtb FBA inh: -0.7

What do the screens show for `CCN(CC)c1ccc(/C=N/NC(=O)Cc2ccc(OC)c(OC)c2)cc1`?
PrPC TRFRET: -4.4; PfHsp40 yeast: -1.4; PrP UTR inh: -27.1; BJeLR viability: -9.5; GDH-TPI counter: 45.6*; Mtb FBA inh: 26.0

What do the screens show for `Cc1c(C(O)(c2ccccc2)c2ccccc2)[n+]2ccccc2n1C`?
PrPC TRFRET: 8.8

How did COc1ccccc1C1CC(c2ccco2)=NN1c1ccccc1 (stereo unspecified) do in these assays?
PrPC TRFRET: -2.7; PfHsp40 yeast: 2.2; PrP UTR inh: -25.4; BJeLR viability: -40.3; GDH-TPI counter: 12.5; Mtb FBA inh: 148.2*

Results for O=C(CCC(=O)N(CC(=O)NC1CCCCC1)Cc1cccs1)Nc1nccs1 ?
PrPC TRFRET: 7.3; PfHsp40 yeast: -0.2; PrP UTR inh: -2.8; BJeLR viability: 8.8; GDH-TPI counter: 8.2; Mtb FBA inh: 3.5

Results for O=C(NCCCc1ccccc1)c1c(O)nc2sccn2c1=O ?
PrPC TRFRET: 2.8; PfHsp40 yeast: 178.0*; PrP UTR inh: -10.5; BJeLR viability: 0.2; GDH-TPI counter: 2.4; Mtb FBA inh: 0.4

Results for O=C1N/C(=N\N=C\c2ccco2)SC1Cc1ccccc1[N+](=O)[O-] (stereo unspecified) ?
PrPC TRFRET: -9.3; PfHsp40 yeast: -1.2; PrP UTR inh: 1.0; BJeLR viability: -10.9; GDH-TPI counter: 37.6*; Mtb FBA inh: -1.6

Results for O=c1c2ccccc2oc2ccc(NCCCN3CCOCC3)cc12 ?
PrPC TRFRET: -0.3; PfHsp40 yeast: -0.5; PrP UTR inh: -32.5; BJeLR viability: 2.0; GDH-TPI counter: 7.9; Mtb FBA inh: 0.9

How did Cc1cc2nc(-c3ccc[nH]c3=O)n(Cc3cccc(F)c3)c2cc1C do in these assays?
PrPC TRFRET: 7.7; PfHsp40 yeast: -0.8; PrP UTR inh: -24.8; BJeLR viability: 3.6; GDH-TPI counter: 22.8; Mtb FBA inh: 149.4*

How did Cc1cc(C(=O)COC(=O)c2ccc3c(c2)OCO3)c(C)n1Cc1cccs1 do in these assays?
PrPC TRFRET: 0.4; PfHsp40 yeast: 0.2; PrP UTR inh: -50.7; BJeLR viability: -23.3; GDH-TPI counter: 2.5; Mtb FBA inh: -0.6

Results for COc1ccc(-c2cc(=NCC(=O)O)c3ccccc3o2)cc1 ?
PfHsp40 yeast: -2.0; PrP UTR inh: -18.7; BJeLR viability: -7.3; GDH-TPI counter: 27.7; Mtb FBA inh: active

Results for O=C(Nc1ccc(C(O)(C(F)(F)F)C(F)(F)F)cc1)c1ccc(F)cc1F ?
PrPC TRFRET: 2.3

Results for COc1ccccc1N1CCN(C(=O)CSc2ncccc2-c2nc3ccccc3[nH]2)CC1 ?
PrPC TRFRET: 3.7; PfHsp40 yeast: -0.1; PrP UTR inh: 5.7; BJeLR viability: -8.2; GDH-TPI counter: 5.6; Mtb FBA inh: 27.1*

Results for COc1cc(-c2noc(C)c2/C=C/c2ccc(C(=O)O)cc2)cc(OC)c1OC ?
PrPC TRFRET: 0.4; PfHsp40 yeast: 1.0; PrP UTR inh: -15.3; BJeLR viability: 1.7; GDH-TPI counter: 12.3; Mtb FBA inh: 3.2

Results for Cc1ccc(CN2CCSc3ccc(C(=O)N4CCOCC4)cc32)cc1 ?
PfHsp40 yeast: -0.7; PrP UTR inh: 1.5; BJeLR viability: 8.9; GDH-TPI counter: 18.7; Mtb FBA inh: 16.9

Results for CCOC(=O)C(=CNc1cc(OC)ccc1-n1cccc1)C(=O)OCC ?
PrPC TRFRET: 2.5; PfHsp40 yeast: 4.7; PrP UTR inh: -24.0; BJeLR viability: -3.3; GDH-TPI counter: 36.0*; Mtb FBA inh: 12.8

What do the screens show for `Cc1cc(OCC(=O)N2CCC(C(=O)NCC(C)C)CC2)c2c3c(c(=O)oc2c1)CCCC3`?
PrPC TRFRET: 3.6; PfHsp40 yeast: -0.8; PrP UTR inh: 4.0; BJeLR viability: 1.4; GDH-TPI counter: 6.0; Mtb FBA inh: 6.3

What do the screens show for `CN=C(Nc1ccc(Br)cc1)SC1CC(=O)N(c2ccc(OC)cc2)C1=O` (stereo unspecified)?
PrPC TRFRET: 6.1; PfHsp40 yeast: 43.4*; PrP UTR inh: -16.3; BJeLR viability: -1.9; GDH-TPI counter: -5.8; Mtb FBA inh: -2.6

How did CCCCNC(=O)c1cc2c(-c3ccc(Cl)cc3)nn(C)c2s1 do in these assays?
PrPC TRFRET: -0.8; PfHsp40 yeast: 0.2; PrP UTR inh: 2.2; BJeLR viability: 0.9; GDH-TPI counter: 2.4; Mtb FBA inh: 16.1

How did COc1cc2c(c(OC)c1OC)-c1ccc(O)c(=O)cc1[C@@H](NC(C)=O)CC2 do in these assays?
PrPC TRFRET: -7.0; PfHsp40 yeast: 325.5*; PrP UTR inh: -0.1; GDH-TPI counter: 28.4; Mtb FBA inh: -1.2

How did COCCNC(=O)/C(C#N)=C/c1c(N2CCN(C)CC2)nc2ccccn2c1=O do in these assays?
PrPC TRFRET: -7.7; PfHsp40 yeast: 2.7; PrP UTR inh: -18.7; BJeLR viability: -4.1; GDH-TPI counter: 5.7; Mtb FBA inh: 192.5*

How did O=c1[nH]cccc1-c1nc2ccccc2n1Cc1cccc(F)c1 do in these assays?
PrPC TRFRET: 2.1; PfHsp40 yeast: -1.1; PrP UTR inh: -8.4; BJeLR viability: -4.4; GDH-TPI counter: 8.2; Mtb FBA inh: 161.6*

Results for CN(C)[C@H]1CCN(c2cccc3c2S(=O)(=O)N(C2CC2)CCCO3)C1 ?
PrPC TRFRET: 1.1

How did O=C(Nc1ccc2oc(-c3ccccc3)nc2c1)c1cccs1 do in these assays?
PrPC TRFRET: 11.2; PfHsp40 yeast: 0.6; PrP UTR inh: -89.1; BJeLR viability: -6.5; GDH-TPI counter: 2.0; Mtb FBA inh: 0.5

What do the screens show for `Cc1ccn2c(=O)c(NC(=O)c3cccs3)c(C)nc2c1`?
PrPC TRFRET: 0.5; PfHsp40 yeast: -1.8; PrP UTR inh: 0.0; BJeLR viability: 1.8; GDH-TPI counter: 22.1; Mtb FBA inh: 3.9

How did CNc1cnc(-c2ccccc2OC)cn1 do in these assays?
PrPC TRFRET: -6.5; GDH-TPI counter: 18.6; Mtb FBA inh: 124.9*

How did C/C(=N\Nc1ccc(S(N)(=O)=O)cc1[N+](=O)[O-])c1ccco1 do in these assays?
PrPC TRFRET: -64.6; PfHsp40 yeast: -2.2; PrP UTR inh: -13.7; BJeLR viability: 3.7; GDH-TPI counter: 41.2*; Mtb FBA inh: -5.8
